# Reference: the supplement of paper PMC3724861
# This is one part of a sample in which hits are shown more often than they occur. The hit rate among all sequences tested is not known here.
# System: T1, Caupolican (Caup) homeodomain DNA-binding domain
# T1 sequence: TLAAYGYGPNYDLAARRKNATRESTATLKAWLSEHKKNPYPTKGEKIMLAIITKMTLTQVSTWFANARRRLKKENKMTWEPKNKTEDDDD
# Experiment: PBM E-score (8-mer, recovered from the published 9-mer minima) (E-score (dimensionless, -0.5 to 0.5)); Drosophila protein; higher = stronger relative binding preference, active = 0.31 or more
# Procedure, shortened: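 Caup's homeodomain DNA-binding domain (residues 214-303) was produced by in vitro transcription and translation and applied at 100 nM to custom-designed protein binding microarrays. Each value is an enrichment score giving relative binding preference for a short DNA word; higher means stronger. Published 9-mer scores were the minimum of their two constituent 8-mer scores, and the 8-mer values were recovered from those minima. A cutoff of 0.31 marks candidate binding sequences.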
row,Sequence,PBM E-score
1,GAAATGTA,0.131 (inactive)
2,AGACTGCG,-0.129 (inactive)
3,CATGTCTA,0.359 (active)
4,CCTGTTAC,0.254 (inactive)
5,CGTACAAA,0.18 (inactive)
6,ATGTCGTG,0.316 (active)
7,CCCAAGCA,-0.0938 (inactive)
8,TCTGTTAA,0.173 (inactive)
9,GACACGAC,0.347 (active)
10,AGGCCCCC,-0.398 (inactive)
11,CTGACTGC,-0.0466 (inactive)
12,ATTCATGC,0.0406 (inactive)
13,CAACACGA,0.267 (inactive)
14,AAGCATGG,0.00906 (inactive)
15,AGACATTA,0.201 (inactive)
16,AAAGGTTG,-0.00255 (inactive)
17,CTGCGTGA,-0.0361 (inactive)
18,CGTGTACA,≥ 0.441 (active)
19,ACATGAAT,0.336 (active)
20,GCTCCTCA,-0.234 (inactive)
21,AATGCACT,0.108 (inactive)
22,AACGAGGA,0.0777 (inactive)
23,TACCTTGA,0.0541 (inactive)
24,AACGGGCC,-0.162 (inactive)
25,GTTTAGAA,0.121 (inactive)
26,CTTGTATC,0.34 (active)

row,Sequence,PBM E-score
1,CCTTCTAC,-0.131 (inactive)
2,GGTGTATA,0.133 (inactive)
3,CGATTCAG,-0.0377 (inactive)
4,ACATATTG,0.26 (inactive)
5,AGGTCAAA,-0.0266 (inactive)
6,GAGCAACA,0.0811 (inactive)
7,AACATCTT,0.246 (inactive)
8,AGCTAGTA,0.108 (inactive)
9,AGTCAGAC,-0.0283 (inactive)
10,CCTTGTCA,0.342 (active)
11,TTGATCAA,0.115 (inactive)
12,ATTACAGA,0.208 (inactive)
13,CACAAGTG,0.111 (inactive)
14,GGATATCA,0.0642 (inactive)
15,TCTCGAGA,0.0237 (inactive)
16,CATGTCGG,0.357 (active)
17,ACGTAAAT,0.102 (inactive)
18,TGATGACA,0.279 (inactive)
19,AAGTACGA,0.113 (inactive)
20,CGTGTTTA,0.319 (active)
21,ACTTTACC,0.122 (inactive)
22,GTGACAAC,0.303 (inactive)
23,GAACATGA,0.421 (active)
24,AGTTGTTA,0.266 (inactive)
25,TACAAAGA,0.239 (inactive)
26,TAATAACA,0.319 (active)

row,Sequence,PBM E-score
1,TATGTCGA,0.323 (active)
2,GACTTGTA,0.38 (active)
3,CAATAGCC,0.0422 (inactive)
4,CCGGAGAG,-0.159 (inactive)
5,AGCGACCA,-0.01 (inactive)
6,AATATACC,0.13 (inactive)
7,ATCATGCG,0.0113 (inactive)
8,ACGTAACA,0.263 (inactive)
9,AAATTACT,0.124 (inactive)
10,CCTGTTAA,0.188 (inactive)
11,GGCAGAGA,-0.188 (inactive)
12,CTGGGCTC,-0.186 (inactive)
13,GTTGTAGA,0.291 (inactive)
14,ATATGTTC,0.347 (active)
15,ACATATAG,0.256 (inactive)
16,GCCACCAC,-0.199 (inactive)
17,ACTATAAT,0.162 (inactive)
18,GGTGTACA,0.327 (active)
19,ACTTGTAC,0.407 (active)
20,CCATATGG,-0.073 (inactive)
21,CAAACACG,0.315 (active)
22,ACACGGAA,0.291 (inactive)
23,ACCACCAC,0.0458 (inactive)
24,GAACATTA,0.219 (inactive)
25,GCAAGTGC,-0.0754 (inactive)
26,ACATGCTG,0.332 (active)

row,Sequence,PBM E-score
1,CTACATTA,0.199 (inactive)
2,CCAGTACA,0.3 (inactive)
3,GTAAACAA,0.321 (active)
4,ATATGTTG,0.324 (active)
5,CTGTATCA,0.15 (inactive)
6,AGTAAGAA,0.06 (inactive)
7,ATTCGGAA,0.0171 (inactive)
8,ACCATATG,0.145 (inactive)
9,TATTGTCA,0.225 (inactive)
10,GCCATGAC,-0.0484 (inactive)
11,CATTGTAG,0.0869 (inactive)
12,ATGTAAAG,0.317 (active)
13,ACATCAAT,0.316 (active)
14,AACGATGT,0.35 (active)
15,GACATGAA,0.318 (active)
16,ATTTCTCA,0.0413 (inactive)
17,ATATGTGG,0.182 (inactive)
18,GGGTCTGA,-0.193 (inactive)
19,AGAACACA,≥ 0.317 (active)
20,ATGTACTA,0.398 (active)
21,TAACTATA,0.18 (inactive)
22,CTCATAAA,0.05 (inactive)
23,ACTGTACA,0.257 (inactive)
24,ATGTAGTA,0.372 (active)
25,GGTACACA,0.28 (inactive)
26,AAGAACAG,0.172 (inactive)

row,Sequence,PBM E-score
1,CATTTGCG,0.00242 (inactive)
2,CACATCTA,0.208 (inactive)
3,ACTCGGGA,-0.117 (inactive)
4,ACATCGCT,0.178 (inactive)
5,CACTTGGA,0.0572 (inactive)
6,CGAACACA,0.167 (inactive)
7,AACGCAGA,-0.0244 (inactive)
8,GAGCTAAC,-0.0389 (inactive)
9,CTATTGTC,0.0455 (inactive)
10,AACAATGA,0.244 (inactive)
11,AAGTGGCT,-0.132 (inactive)
12,ACAAACAG,0.258 (inactive)
13,ACAGGAGT,0.0982 (inactive)
14,GACAAGAA,0.297 (inactive)
15,ATGTACGC,0.29 (inactive)
16,CATGTCAA,0.422 (active)
17,CTATACGA,0.0334 (inactive)
18,ACATAACC,0.22 (inactive)
19,GAGTAACA,0.206 (inactive)
20,ACAAACCT,0.0926 (inactive)
21,ACCGTCCT,-0.0635 (inactive)
22,GTGTTACA,0.381 (active)
23,AGTAAACA,0.235 (inactive)
24,CACTAATG,0.0246 (inactive)
25,CTATAACA,0.257 (inactive)
26,AGCCCAGC,-0.172 (inactive)

row,Sequence,PBM E-score
1,AACACACT,0.256 (inactive)
2,ACCGGGCC,-0.228 (inactive)
3,CCCTAGGG,-0.253 (inactive)
4,GATGTTAC,0.295 (inactive)
5,CCGGAAAG,-0.15 (inactive)
6,AGCGTGTC,0.231 (inactive)
7,ACTTAATC,0.0653 (inactive)
8,CACATGCC,0.0641 (inactive)
9,CTTACAAA,0.181 (inactive)
10,TAAGTAAA,0.0166 (inactive)
11,CGAACGAC,0.0606 (inactive)
12,ACAAGGAT,0.315 (active)
13,ACACGTAA,0.309 (inactive)
14,TCGCAACA,0.0932 (inactive)
15,CAAGCTAG,-0.0491 (inactive)
16,CCAACATA,0.211 (inactive)
17,ACAAGACA,≥ 0.352 (active)
18,GCCTTGCA,-0.0717 (inactive)
19,GCTGCCGA,-0.282 (inactive)
20,AAACATGG,0.321 (active)
21,CCCATGTA,0.326 (active)
22,CTTTTCGC,-0.012 (inactive)
23,GAGATGCA,-0.024 (inactive)
24,CGTCAACA,0.0802 (inactive)
25,CACTCTGA,0.0251 (inactive)
26,CAATAACA,0.238 (inactive)

row,Sequence,PBM E-score
1,GACTACAC,0.33 (active)
2,CCCCATGC,-0.233 (inactive)
3,TGCAAAAA,0.0586 (inactive)
4,ATGTTTTA,0.369 (active)
5,CACATCAA,0.0655 (inactive)
6,CATCTAAG,-0.0746 (inactive)
7,AATTACAT,0.385 (active)
8,ACGTAGCT,0.0358 (inactive)
9,TGTACCAA,0.312 (active)
10,ACTCAGCA,0.0319 (inactive)
11,GGGCTGAC,-0.108 (inactive)
12,TCCGCAAA,-0.0879 (inactive)
13,CTGTCGTA,0.124 (inactive)
14,TCATGAGA,0.0179 (inactive)
15,ATCTGTAA,0.15 (inactive)
16,AAAAGTAT,0.121 (inactive)
17,CAACGTGA,0.0867 (inactive)
18,AAAGTCAC,0.0854 (inactive)
19,AGATGCTA,0.0221 (inactive)
20,CGCTAGAC,-0.0864 (inactive)
21,GTTTGTCA,0.187 (inactive)
22,CTTATTAC,0.0885 (inactive)
23,ACATAAAT,0.318 (active)
24,CCATAGCA,0.0725 (inactive)
25,ATTGTACA,0.417 (active)
26,CGCAGGAC,-0.0855 (inactive)

row,Sequence,PBM E-score
1,AACACAAA,0.207 (inactive)
2,TCATACAA,0.163 (inactive)
3,ATACAATA,0.26 (inactive)
4,AGTTCTAT,0.0299 (inactive)
5,TCACATGA,0.182 (inactive)
6,AGAACGCC,-0.114 (inactive)
7,GCCCCTCA,-0.223 (inactive)
8,TATACAAA,0.264 (inactive)
9,ACTACATC,0.33 (active)
10,ATTGTACG,0.203 (inactive)
11,GGACAAGA,0.264 (inactive)
12,GTTCAACA,0.198 (inactive)
13,AGATACAG,0.109 (inactive)
14,GGTAAACA,0.213 (inactive)
15,AACATACT,0.31 (active)
16,GACACGAA,0.224 (inactive)
17,ACGTCAAT,-0.00307 (inactive)
18,CGTTACAA,0.289 (inactive)
19,TAGCACAA,0.0785 (inactive)
20,CGTCTGTC,0.0202 (inactive)
21,ATACATCC,0.276 (inactive)
22,AGAGTGCG,-0.148 (inactive)
23,CACAAGAA,0.0855 (inactive)
24,GTAACAGA,0.211 (inactive)
25,CTACATAC,0.286 (inactive)
26,AAAGTTGG,0.0235 (inactive)

row,Sequence,PBM E-score
1,AATGTTGT,0.368 (active)
2,GCTAACAA,0.192 (inactive)
3,CTACATTC,0.119 (inactive)
4,ACATGAAA,0.314 (active)
5,CATGGGGG,-0.157 (inactive)
6,ATGTCGCA,0.331 (active)
7,CGATGTCC,0.143 (inactive)
8,ATGAAAAA,0.0536 (inactive)
9,GTTTCAAA,0.0987 (inactive)
10,ATACCAGC,-0.0192 (inactive)
11,ACCACGTG,0.0775 (inactive)
12,CACATGTC,0.387 (active)
13,ATGCCGGC,-0.134 (inactive)
14,GTGTCGTA,0.252 (inactive)
15,AATGTCGA,0.212 (inactive)
16,ATTAACAG,0.146 (inactive)
17,GCCTCACC,-0.232 (inactive)
18,GATGTGCA,0.102 (inactive)
19,CGATCATC,0.0443 (inactive)
20,GAGTGTAC,0.121 (inactive)
21,ATAGGGTG,-0.0464 (inactive)
